This is an account of results in PubChem BioAssay (NCATS).

A short description of experiment [1]: AP1 Signaling Pathway (AID 357; active = well fitted curve in either direction with a large enough effect, not every such curve was filed as active;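 also: ME-180 reporter cells stimulated with EGF at its EC50 level; % is scaled to controls: 0 for no effect and ±100 for the full control effect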). As to conditions: ME-180 AP-1-bla reporter, EGF-induced, beta-lactamase ratio, 5 h. The procedure, abridged: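 First, ME-180 AP-1-bla cells were cultured overnight at 37 °C in low-serum Opti-MEM. Next, titrated compounds with EC50 EGF were incubated 5 hours. Finally, CCF4 was added for 2.5 hours and the 460/530 nm ratio recorded.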

For experiment [2], the target named is Cytochrome P450 1A2 (Homo sapiens) (UniProt P05177). The experiment is described as follows: p450-cyp1a2 (AID 410; calls by dose curve; also: potency is read from the fitted curve at half-maximal effect;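 as to activity change, negative = inhibition: -100% = full effect of reference inhibitor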). The procedure, abridged:
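Luminescent readout of luciferin formed from Luciferin-ME by human CYP1A2; data normalized against complete inhibition by 57 uM furafylline. Enzyme 20nM, substrate 100uM at Km, 100mM KPO4 buffer, 60 min reaction at room temperature.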

Experiment [3] in a line: Stat Signaling Pathway (AID 446; active = well fitted curve in either direction with a large enough effect, not every such curve was filed as active;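 also: ME-180 cervical cancer cells given 40 pM IL-6 alongside compound; SIE-controlled beta-lactamase reporter measured as 460/530 nm FRET emission ratio; % is scaled to controls: 0 for no effect and ±100 for the full control effect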). As to conditions: ME-180 SIE beta-lactamase reporter, IL-6 stimulated, 5 h. Summed up: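 Reporter line: ME-180 cervical carcinoma, SIE-beta-lactamase. Treatment: compound with 40 pM IL-6, 5 hrs, 37 C, in low-serum OPTI-MEM with 10 mM HEPES pH 7.3. Detection: 460/530 nm fluorescence.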
Experiment [4] addresses Glucocorticoid receptor (Homo sapiens) (UniProt P04150). The experiment is described as follows: GR-GFP Redistribution (AID 450;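 active = compounds whose dose series gives a full or clear partial fitted curve of increased nuclear translocation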; also: potency is read from the fitted curve at half-maximal effect). The conditions noted are these: U2OS GR-GFP nuclear translocation, laser cytometry, 2 h.
Experiment [5] has the same target. Briefly: GR-EFC Redistribution (AID 451; calls by dose curve; also: potency is read from the fitted curve at half-maximal effect). The conditions noted are these: CHO-K1 GR-EFC translocation, beta-gal luminescence, 2 h. Summed up: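 CHO-K1 cells expressing nuclear EA and GR-ED fragments of b-gal; compounds titrated up to 46 uM final, 2 h at 37 C. GR nuclear translocation read as complemented b-gal luminescence after 1 h RT detection.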
For experiment [6], the target named is Mitogen-activated protein kinase 10 (Mus musculus) (UniProt Q61831). The experiment is described as follows: JNK3 AlphaScreen Assay (AID 530; active = well fitted curve in either direction with a large enough effect, not every such curve was filed as active;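 also: kinase came from lysate of stimulated human HepG2 cells; signal reports phosphorylation of biotinylated GST-cJun 1-79 at Ser73 with 10 µM ATP; % is scaled to controls: 0 for no effect and ±100 for the full control effect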). Summed up: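 Pre-activated (IL-1β/TNFα) JNK3 in HepG2 lysates phosphorylates biotin-GST-cJun(1-79), 10 uM ATP; anti-phospho-cJun(Ser73) AlphaScreen read at room temperature, pH 7.6 Tris buffer. Compounds pre-incubated 15 min as titrations.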
Background: In Alpha technology, singlet oxygen from a donor bead excites a nearby acceptor bead.

Experiment [7] has as its target 3',5'-cyclic-AMP phosphodiesterase 4B (Homo sapiens) (UniProt Q07343). The experiment is described as follows: qHTS Assay for Inhibitors of PDE-IV (AID 607; active = well fitted activation curve with a large enough effect in the main read-out, with a control signal flat, not every such curve was filed as active; also: % of control where 0% means no effect). Summed up:
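Cell-based read-out of cAMP via a modified cyclic nucleotide-gated channel and membrane potential dye (535/590 nm) in HEK293 cells expressing PDE4 endogenously. Compounds tested up to 22.9 uM final; 100 uM RO 20-1724 reference.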

A short description of experiment [8]: qHTS Assay for Lipid Storage Modulators (AID 1519; calls by dose curve). The conditions noted are these: Drosophila S3 cells, BODIPY lipid droplet/cell ratio, laser cytometry, cells loaded with oleic acid; for activity change, negative = inhibition: at 25.7 µM (top of the series). Summed up: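 Cells seeded at 5,000 per well were treated with compounds over a concentration series and loaded with oleic acid (400 uM, as added). Lipid droplet fluorescence (488 nm excitation, 500-530 nm channel) was read by laser-scanning cytometry and normalized to 20 uM Triacsin C.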
Background: qHTS replaces the single test concentration by a dilution series.

Experiment [9] addresses ATP-dependent 6-phosphofructokinase (Trypanosoma brucei brucei) (UniProt O15648). The experiment is described as follows: qHTS Assay to Find Inhibitors of T. brucei phosphofructokinase: hit validation (AID 492961). Also: % is scaled to controls: 0 for no effect and ±100 for the full control effect. The procedure, abridged: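 Luminescence from ADP-Glo reports ADP generated as T. brucei PFK (1.25 nM) phosphorylates 0.5 mM fructose-6-phosphate using 0.1 mM ATP. Reactions ran 45 min at room temperature, pH 8.0.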

For experiment [10], the target named is Ubiquitin carboxyl-terminal hydrolase 1 (Homo sapiens) (UniProt O94782). The experiment is described as follows: Inhibitors of USP1/UAF1: Pilot qHTS (AID 504865).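 Also: rhodamine fluorescence freed from ubiquitin-rhodamine substrate followed over time; top concentration of the series differs between compounds; % is scaled to controls: 0 for no effect and ±100 for the full control effect; nearly all actives have a fitted effect of over 35% in size.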 Summed up: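 In 50mM HEPES pH 7.8 containing 0.5mM EDTA, 1mM TCEP, 0.1 mg/ml BSA and 0.01% Tween-20, 1nM USP1/UAF1 is exposed to compound for 15 min, then Ub-Rho (150nM final) is added and fluorescence is read over time.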

For experiment [11], the target named is Luciferin 4-monooxygenase (Photinus pyralis) (UniProt P08659). The experiment is described as follows: Biochemical firefly luciferase enzyme assay for NPC (AID 624030).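 Also: purified P. pyralis luciferase at 10 nM with luciferin and ATP substrate; 0% = DMSO and -100% = full luciferase inhibition by PTC124 control; nearly all actives have a fitted effect of over 70% in size.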 The procedure, abridged:
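Purified P. pyralis luciferase at 10 nM in 50 mM Tris Acetate (final), luminescence read within 5 minutes of enzyme addition to compounds. Activity normalised to PTC124 versus DMSO; concentration-response curves classed by r2, magnitude and activity.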

Another experiment relates to AS120. The experiment is described as follows: qHTS profiling for inhibitors of Plasmodium falciparum proliferation (AID 504749). Also: nearly all actives have a fitted effect of over 60% in size. Also: potency is read from the fitted curve at half-maximal effect.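 As to activity, negative = inhibition: 0% = DMSO vehicle and full inhibition = artemisinin control.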 As to conditions: P. falciparum in erythrocytes, SYBR Green DNA, 72 h; series mostly up to 28.7 µM. The procedure, abridged: (§1)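 P. falciparum-infected erythrocytes (0.3% parasitemia, 2.5% hematocrit) incubated with compound 72 h at 37 C, 5% CO2. Parasite DNA detected by SYBR Green after lysis, overnight at room temperature; normalised to 0.29 uM artemisinin and DMSO.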

Another experiment relates to CP238. The experiment is described as above. The conditions noted are these: P. falciparum in erythrocytes, SYBR Green DNA, 72 h; series mostly up to 12.8 µM. The procedure, abridged: as §1
For another experiment, the system named is CP262. Described as above. As to conditions: P. falciparum in erythrocytes, SYBR Green DNA, 72 h; series mostly up to 12.8 µM. The procedure, abridged:
as §1

The subject of a further experiment is CP265. The experiment is described as above. As to conditions: P. falciparum in erythrocytes, SYBR Green DNA, 72 h; series mostly up to 12.8 µM. Summed up: as §1
A further experiment relates to FAB9. The description is as above. As to conditions: P. falciparum in erythrocytes, SYBR Green DNA, 72 h; series mostly up to 12.8 µM. The procedure, abridged:
as §1

For the next experiment, the system named is JCK. The description is as above. The conditions noted are these: P. falciparum in erythrocytes, SYBR Green DNA, 72 h; series mostly up to 12.8 µM. Summed up: as §1
Experiment [12] in a line: NFAT Signaling Pathway (AID 444; active = well fitted curve in either direction with a large enough effect, not every such curve was filed as active). As to conditions: Jurkat NFAT-bla M1, carbachol, beta-lactamase ratio, 5 h. The procedure, abridged:
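Jurkat cells with NFAT-driven β-lactamase reporter and co-expressed M1 receptor, stimulated with carbachol (final 1 uM, ~EC50), compound titration, 5 h at 37 °C. CCF4 loaded 1 h at RT; 460/530 nm ratio gave %activity and AC50.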

Experiment [13] can be described thus: qHTS profiling for inhibitors of Plasmodium falciparum proliferation (AID 504749). Also: potency is read from the fitted curve at half-maximal effect.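 As to activity, negative = inhibition: 0% = DMSO vehicle and full inhibition = artemisinin control.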 As to all read-outs here: nearly all actives have a fitted effect of over 60% in size. The conditions noted are these: P. falciparum in erythrocytes, SYBR Green DNA, 72 h; for activity, negative = inhibition: at 12.8 µM (top of the series). The procedure, abridged: as §1
The subject of a further experiment is CP201. The description is as above. As to conditions: P. falciparum in erythrocytes, SYBR Green DNA, 72 h; series mostly up to 12.8 µM. Summed up:
as §1

Where [14] appears, read: at 7.69 µM (top of the series) unless noted.
Setting [15] is: measured here: cell count channel max response.
[16] abbreviates: measured here: lipid channel max response.

Where “and” joins values, the source holds several entries; their conditions need not be identical. Identical values can stand only once. Records with an inconclusive call do not appear. Calls of active or inactive are those of the source. Unless noted, calls follow the shape of the dose curve; as a rule, active = well fitted curve in the direction sought with a large enough effect; inconclusive = small, poorly fitted or top-dose-only effect, or another doubt; inactive = no such curve, though single readings can be large; an effect the other way counts as inactive or inconclusive. Bounds are passed on as bounds.

Sequence of Cytochrome P450 1A2 (Homo sapiens) (P05177 whole entry, looked up): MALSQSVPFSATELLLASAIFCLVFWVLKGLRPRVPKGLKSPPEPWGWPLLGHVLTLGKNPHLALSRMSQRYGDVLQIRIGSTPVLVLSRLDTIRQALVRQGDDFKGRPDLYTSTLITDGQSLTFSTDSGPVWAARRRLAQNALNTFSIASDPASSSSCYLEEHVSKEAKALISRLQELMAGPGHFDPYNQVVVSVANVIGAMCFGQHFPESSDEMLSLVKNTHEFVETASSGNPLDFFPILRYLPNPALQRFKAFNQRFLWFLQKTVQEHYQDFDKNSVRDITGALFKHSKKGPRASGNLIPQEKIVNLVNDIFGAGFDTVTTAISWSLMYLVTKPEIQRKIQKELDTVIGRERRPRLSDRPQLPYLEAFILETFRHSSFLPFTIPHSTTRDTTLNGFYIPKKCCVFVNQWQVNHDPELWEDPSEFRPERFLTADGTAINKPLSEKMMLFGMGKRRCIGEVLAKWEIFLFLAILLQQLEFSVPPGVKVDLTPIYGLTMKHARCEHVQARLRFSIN
Sequence of 3',5'-cyclic-AMP phosphodiesterase 4B (Homo sapiens) (Q07343 whole entry, looked up): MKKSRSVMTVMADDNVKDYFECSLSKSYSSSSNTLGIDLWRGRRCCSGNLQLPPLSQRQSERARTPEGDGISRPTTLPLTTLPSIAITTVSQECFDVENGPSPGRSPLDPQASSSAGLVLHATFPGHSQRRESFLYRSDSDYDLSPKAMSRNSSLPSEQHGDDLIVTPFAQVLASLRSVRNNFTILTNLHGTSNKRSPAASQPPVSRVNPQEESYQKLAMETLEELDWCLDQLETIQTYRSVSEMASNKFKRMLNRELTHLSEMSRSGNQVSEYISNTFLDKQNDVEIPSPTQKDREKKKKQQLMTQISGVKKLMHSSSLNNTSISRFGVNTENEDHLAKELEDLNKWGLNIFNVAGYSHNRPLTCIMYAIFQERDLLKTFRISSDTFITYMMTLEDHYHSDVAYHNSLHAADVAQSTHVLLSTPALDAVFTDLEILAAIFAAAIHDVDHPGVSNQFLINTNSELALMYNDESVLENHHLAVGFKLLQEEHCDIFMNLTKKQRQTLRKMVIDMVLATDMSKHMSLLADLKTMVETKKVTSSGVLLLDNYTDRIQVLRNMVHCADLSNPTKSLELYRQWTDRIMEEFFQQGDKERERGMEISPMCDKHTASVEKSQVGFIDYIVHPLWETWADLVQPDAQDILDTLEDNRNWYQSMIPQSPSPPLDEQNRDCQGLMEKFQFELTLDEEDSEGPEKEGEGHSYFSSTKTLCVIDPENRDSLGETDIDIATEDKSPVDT
Sequence of Ubiquitin carboxyl-terminal hydrolase 1 (Homo sapiens) (O94782 whole entry, looked up): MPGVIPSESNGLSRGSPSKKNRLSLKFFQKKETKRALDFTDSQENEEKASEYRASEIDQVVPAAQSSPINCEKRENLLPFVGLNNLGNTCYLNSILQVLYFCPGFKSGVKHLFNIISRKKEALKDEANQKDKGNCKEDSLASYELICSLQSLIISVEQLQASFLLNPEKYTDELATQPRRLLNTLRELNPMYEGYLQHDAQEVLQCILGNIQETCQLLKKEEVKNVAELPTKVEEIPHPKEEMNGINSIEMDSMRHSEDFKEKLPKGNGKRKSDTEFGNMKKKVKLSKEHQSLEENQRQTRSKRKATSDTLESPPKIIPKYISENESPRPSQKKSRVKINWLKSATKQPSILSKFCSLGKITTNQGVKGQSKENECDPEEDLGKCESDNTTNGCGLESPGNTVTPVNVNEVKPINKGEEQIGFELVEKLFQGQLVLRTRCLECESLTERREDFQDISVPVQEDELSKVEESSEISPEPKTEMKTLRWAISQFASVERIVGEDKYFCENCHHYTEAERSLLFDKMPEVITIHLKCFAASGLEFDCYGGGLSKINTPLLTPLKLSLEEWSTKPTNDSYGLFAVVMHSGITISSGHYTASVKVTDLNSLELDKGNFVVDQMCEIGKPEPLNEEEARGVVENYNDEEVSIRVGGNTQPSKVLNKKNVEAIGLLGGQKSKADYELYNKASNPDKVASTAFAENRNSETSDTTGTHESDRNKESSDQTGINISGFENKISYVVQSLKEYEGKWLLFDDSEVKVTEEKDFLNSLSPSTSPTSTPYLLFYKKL
Sequence of Luciferin 4-monooxygenase (Photinus pyralis) (P08659 whole entry, looked up): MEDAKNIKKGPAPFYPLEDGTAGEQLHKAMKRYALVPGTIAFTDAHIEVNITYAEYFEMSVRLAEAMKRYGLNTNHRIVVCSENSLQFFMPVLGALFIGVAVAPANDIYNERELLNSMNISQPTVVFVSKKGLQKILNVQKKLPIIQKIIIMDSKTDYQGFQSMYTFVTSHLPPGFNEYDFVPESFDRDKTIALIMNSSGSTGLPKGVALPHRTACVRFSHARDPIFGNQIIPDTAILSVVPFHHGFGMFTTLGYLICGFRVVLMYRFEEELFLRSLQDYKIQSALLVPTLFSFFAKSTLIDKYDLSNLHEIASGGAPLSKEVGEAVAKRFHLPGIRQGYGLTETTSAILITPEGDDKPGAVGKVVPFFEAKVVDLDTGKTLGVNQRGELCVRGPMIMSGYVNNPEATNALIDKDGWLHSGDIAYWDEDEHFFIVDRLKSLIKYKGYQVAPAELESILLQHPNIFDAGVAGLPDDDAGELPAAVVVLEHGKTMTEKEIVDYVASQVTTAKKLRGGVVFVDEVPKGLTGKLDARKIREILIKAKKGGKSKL
Sequence of ATP-dependent 6-phosphofructokinase (Trypanosoma brucei brucei) (O15648 whole entry, looked up): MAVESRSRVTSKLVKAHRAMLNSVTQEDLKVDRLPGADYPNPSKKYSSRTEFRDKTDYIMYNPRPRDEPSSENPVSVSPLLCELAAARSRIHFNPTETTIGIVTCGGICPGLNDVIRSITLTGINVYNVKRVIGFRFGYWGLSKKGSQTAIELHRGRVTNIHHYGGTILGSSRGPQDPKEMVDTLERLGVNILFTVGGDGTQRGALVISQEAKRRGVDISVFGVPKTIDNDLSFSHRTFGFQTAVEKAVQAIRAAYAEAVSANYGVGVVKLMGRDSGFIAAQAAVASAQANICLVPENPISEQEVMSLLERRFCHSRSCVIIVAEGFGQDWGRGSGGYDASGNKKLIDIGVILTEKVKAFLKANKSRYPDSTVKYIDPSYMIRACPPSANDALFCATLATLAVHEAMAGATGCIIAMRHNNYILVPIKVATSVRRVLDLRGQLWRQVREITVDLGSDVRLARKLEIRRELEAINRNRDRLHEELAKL
Sequence of Glucocorticoid receptor (Homo sapiens) (P04150 whole entry, looked up, the tested form may be a part): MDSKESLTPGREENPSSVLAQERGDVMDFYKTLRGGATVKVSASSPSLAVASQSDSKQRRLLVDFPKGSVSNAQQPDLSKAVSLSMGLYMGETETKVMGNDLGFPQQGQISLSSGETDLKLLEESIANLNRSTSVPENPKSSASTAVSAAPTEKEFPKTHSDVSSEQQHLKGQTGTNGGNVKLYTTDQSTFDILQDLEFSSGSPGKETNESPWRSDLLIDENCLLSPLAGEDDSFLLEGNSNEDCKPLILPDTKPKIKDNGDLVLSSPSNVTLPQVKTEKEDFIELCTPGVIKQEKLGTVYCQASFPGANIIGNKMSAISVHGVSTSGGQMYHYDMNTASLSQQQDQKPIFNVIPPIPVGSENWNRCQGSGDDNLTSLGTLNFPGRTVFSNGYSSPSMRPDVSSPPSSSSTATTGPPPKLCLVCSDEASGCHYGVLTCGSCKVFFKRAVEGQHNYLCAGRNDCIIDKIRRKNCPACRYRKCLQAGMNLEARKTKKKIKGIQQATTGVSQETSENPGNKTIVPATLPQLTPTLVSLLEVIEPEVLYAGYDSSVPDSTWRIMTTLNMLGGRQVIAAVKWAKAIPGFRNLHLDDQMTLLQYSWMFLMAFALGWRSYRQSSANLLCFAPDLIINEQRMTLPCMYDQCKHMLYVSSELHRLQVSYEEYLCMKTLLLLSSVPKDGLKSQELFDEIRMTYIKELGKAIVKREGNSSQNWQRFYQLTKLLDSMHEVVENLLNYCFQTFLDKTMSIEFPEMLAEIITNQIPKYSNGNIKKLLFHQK

Turning to `CCN(CC)CC#CCOC(=O)[C@@](O)(c1ccccc1)C1CCCCC1`, the figures for the activity change, negative = inhibition in experiment [1] (at 17.2 µM (top of the series)), in experiment [1] (at 38 µM (top of the series)) and in [8] were 0.766% (inactive), -1.31% (inactive) and -3.63% (inactive), respectively. The Potency in [2] is 3.98 µM (active) and 1.26 µM (active); in [4], > 46 µM (inactive) and > 20.6 µM (inactive); in experiment [5], > 46 µM (inactive) and > 20.6 µM (inactive). In addition, the activity, negative = inhibition in experiment [3] (setting [14]) was -21.9% [at 38 µM] (inactive). In addition, the Potency result (in [6]; in experiment [7]; in experiment [10]; in the experiment with AS120; with CP238; in the experiment with CP262) was “inactive” throughout. Besides, the Potency result in the experiment on CP265, with FAB9 and in the experiment with JCK was “inactive” throughout. Besides, the max response was -6.72% in experiment [8] (setting [15]) and -11.7% in experiment [8] (setting [16]). Moreover, the call in experiment [9] and in [11] was inactive.
On to `CCN(CC)CCC[C@H](C)Nc1ccnc2cc(Cl)ccc12`, for which the activity change, negative = inhibition in experiment [1] (at 17.2 µM (top of the series)) was 13.4% (inactive); in experiment [1] (at 38 µM (top of the series)), 1.88% (inactive); in experiment [12] (at 17.2 µM (top of the series)), -9.2% (inactive); in experiment [12] (at 38 µM (top of the series)), -24.9% (inactive); in [8] it was -0.708% (inactive). In addition, the activity, negative = inhibition is 3.07% (inactive) in experiment [3] (at 17.2 µM (top of the series)) and 15.2% (inactive) in experiment [3] (at 38 µM (top of the series)). Besides, the Potency in [4] is > 46 µM (inactive) and > 20.6 µM (inactive); in experiment [5], > 46 µM (inactive) and > 20.6 µM (inactive); in [13] (parasite line A), 0.158 µM (active); in experiment [13] (parasite line B), 0.316 µM (active); in the experiment on AS120, 11.2 µM (active); in the experiment with CP201 it was 12 µM (active). In addition, the Potency in the experiment with CP238 was 10 µM (active); in the experiment on CP262, 2.39 µM (active); in the experiment with FAB9 it was 0.141 µM (active); in the experiment on JCK it was 10 µM (active). The Potency entry in experiment [6], in [7] and in [10] was “inactive” in each case. Further, the max response in experiment [8] (setting [15]) was -15.4%; in [8] (setting [16]), -16%. For the same compound, the compound was called inactive in [9] and in [11].
For `NC(N)=NC[C@@H]1COC2(CCCCC2)O1`, the results for the activity change, negative = inhibition in [1] (setting [14]), in [12] (setting [14]) and in experiment [8] were 13.7% [at 17.2 µM] (inactive), 18.5% [at 17.2 µM] (inactive) and -0.418% (inactive), respectively. Moreover, the Potency entry (in [2]; in experiment [6]; in experiment [7]; in [10]; in the experiment with AS120; in the experiment on CP201) was “inactive” in each case. Moreover, the Potency entry in the experiment on CP238, in the experiment on CP262, in the experiment with CP265, in the experiment with FAB9 and with JCK was “inactive” each time. Moreover, the activity, negative = inhibition in experiment [3] (setting [14]) was 6.54% [at 17.2 µM] (inactive); in [13] (parasite line A), -12.1% (inactive); in experiment [13] (parasite line B), -13% (inactive). Moreover, the Potency in [4] and in experiment [5] was > 20.6 µM (inactive) throughout. Besides, the max response in experiment [8] (setting [15]) was -12.5%; in experiment [8] (setting [16]), -12.6%. Further, the result in experiment [9] and in [11] was inactive.
